For one experiment, the system named is N140. Put plainly: qHTS profiling for inhibitors of Plasmodium falciparum proliferation (AID 504749). Note: potency is the fitted concentration of half-maximal effect. The conditions noted are these: P. falciparum in erythrocytes, SYBR Green DNA, 72 h; series mostly up to 28.7 µM. An outline of the steps: (§1)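 Quantitative HTS: compounds pinned into medium, infected erythrocytes added (0.3% parasitemia, 2.5% hematocrit), 72 h culture at 37 C under 5% CO2. Saponin/Triton lysis with SYBR Green I, overnight RT, then fluorescence read.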
A general note: Quantitative high-throughput screening tests each substance at several concentrations.

Another experiment relates to P93_24. Described as above. The note with it: P. falciparum in erythrocytes, SYBR Green DNA, 72 h; series mostly up to 28.7 µM. In outline:
as §1

The test system of a further experiment is P94_40. Described as above. The conditions noted are these: P. falciparum in erythrocytes, SYBR Green DNA, 72 h; series mostly up to 28.7 µM. In outline:
as §1

The next experiment concerns PAD. The experiment is described as above. The note with it: P. falciparum in erythrocytes, SYBR Green DNA, 72 h; series mostly up to 28.7 µM. An outline of the steps: as §1
The next experiment has as its system PC15. The description is as above. The note with it: P. falciparum in erythrocytes, SYBR Green DNA, 72 h; series mostly up to 28.7 µM. An outline of the steps:
as §1

A further experiment has as its system PC26. The description is as above. The conditions noted are these: P. falciparum in erythrocytes, SYBR Green DNA, 72 h; series mostly up to 28.7 µM. In outline:
as §1

The test system of a further experiment is PC49. Described as above. The conditions noted are these: P. falciparum in erythrocytes, SYBR Green DNA, 72 h; series mostly up to 28.7 µM. An outline of the steps: as §1
Another experiment relates to SC27B. Described as above. The note with it: P. falciparum in erythrocytes, SYBR Green DNA, 72 h; series mostly up to 28.7 µM. An outline of the steps:
as §1

The subject of the next experiment is TAB109. Described as above. The conditions noted are these: P. falciparum in erythrocytes, SYBR Green DNA, 72 h; series mostly up to 28.7 µM. An outline of the steps:
as §1

Another experiment relates to TAB113. The experiment is described as above. The note with it: P. falciparum in erythrocytes, SYBR Green DNA, 72 h; series mostly up to 28.7 µM. An outline of the steps:
as §1

In a further experiment the test system is TAB165. Described as above. The conditions noted are these: P. falciparum in erythrocytes, SYBR Green DNA, 72 h; series mostly up to 28.7 µM. In outline:
as §1

In a further experiment the test system is W2. The experiment is described as above. The note with it: P. falciparum in erythrocytes, SYBR Green DNA, 72 h; series mostly up to 28.7 µM. In outline: as §1
Experiment [1] deals with CRL-7250. In words: Cytotoxic Profiling of Annotated Libraries Using Quantitative High-Throughput Screening (AID 1296008). For max response: % is set by controls: 0 for no effect and ±100 for the full control effect. Note: potency is the fitted concentration of half-maximal effect. The note with it: Five cell lines viability, CellTiter-Glo ATP luminescence, 48-72 h; max response: hits give low values. In outline: (§2)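 Compounds were pin-transferred onto cells and incubated 48 or 72 hr at 37 degree Celsius, 95% humidity. CellTiter-Glo was added, plates sat 10 min at room temperature, then ATP-coupled luminescence was imaged as the viability read-out.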
In general terms: ATP-based viability assays read luminescence as a measure of living cells.

Another experiment has as its system HEK293. The experiment is described as above. The note with it: Five cell lines viability, CellTiter-Glo ATP luminescence, 48-72 h; max response: hits give low values. In outline:
as §2

In experiment [2] the test system is HaCat. The description is as above. The conditions noted are these: Five cell lines viability, CellTiter-Glo ATP luminescence, 48-72 h; max response: hits give low values. In outline:
as §2

The next experiment concerns KB-3-1. The description is as above. The note with it: Five cell lines viability, CellTiter-Glo ATP luminescence, 48-72 h; max response: hits give low values. An outline of the steps: as §2
The next experiment concerns NIH3T3. The experiment is described as above. The conditions noted are these: Five cell lines viability, CellTiter-Glo ATP luminescence, 48-72 h; max response: hits give low values. In outline: as §2
Experiment [3] concerns HACAT. Put plainly: qHTS assay to identify novel small-molecules to repurpose for Merkel cell carcinoma treatment (AID 1296009). The conditions noted are these: MCC and control cell lines, CellTiter-Glo viability, 72 h; at 44.8 µM (top of the series) unless noted. In outline:
(§3)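 Viability readout: ATP luminescence (CellTiter-Glo) after 72 hr drug exposure at 37 degree celsius. Dose-response format was 8 points for NPC and 11 points for MIPE; data normalized to in-plate controls.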

In a further experiment the test system is HEK293T. The description is as above. The note with it: MCC and control cell lines, CellTiter-Glo viability, 72 h; at 44.8 µM (top of the series). In outline:
as §3

Experiment [4] deals with CRL-7250. Described as above. The conditions noted are these: MCC and control cell lines, CellTiter-Glo viability, 72 h; series mostly up to 44.8 µM. An outline of the steps:
as §3

The values below come from PubChem BioAssay (NCATS).

SMILES strings stand for the structures. Several values for one entry are separate records, joined by “and”; a condition that tells them apart may be missing. Equal values may be shown once. Records with an inconclusive call do not appear. Unmarked numbers belong to inactive results. Activity calls are given as the source filed them. Calls come from the whole dose curve; as a rule, active = well fitted inhibition curve with a large enough effect; inconclusive = small, poorly fitted or top-dose-only effect; inactive = flat fitted curve, though single readings scatter.
Note: nearly all actives have a fitted effect of over 60% in size.

On to `CCCC1CCCCN1` (stereo not drawn), for which the Potency entry in the experiment on N140, in the experiment with P93_24, in the experiment on P94_40, in the experiment with PAD, with PC15 and in the experiment with PC26 was “inactive” in each case. Besides, the Potency result with PC49, in the experiment with SC27B, with TAB109, with TAB113, in the experiment on TAB165 and with W2 was “inactive” throughout. Besides, the max response in the experiment with CRL-7250 [1] is -4.9%; in the experiment on HEK293, -7.03%; in the experiment with KB-3-1, -0.9%. In addition, the compound was called inactive in the experiment with HaCat [2], with NIH3T3 and with HACAT [3].

With `Cc1ccc2c(c1)C1CN(C)CCC1N2` (stereo not drawn), the values for the max response in the experiment on CRL-7250 [1], in the experiment with HEK293 and in the experiment with KB-3-1 were -0.945%, 1.62% and -4.81%, respectively. Further, the call with HaCat [2] and in the experiment with NIH3T3 was inactive. Besides, in the experiment with HACAT [3], the outcome is “inactive [at 17.4 µM]”.

On to `C=C1CC[C@@]2(O)[C@H]3Cc4ccc(O)c5c4[C@@]2(CCN3CC2CC2)[C@H]1O5`, for which the Potency result in the experiment with N140, in the experiment on P93_24, in the experiment with P94_40, with PAD, in the experiment with PC15 and in the experiment with PC26 was “inactive” throughout. The Potency result in the experiment on PC49, in the experiment with SC27B, in the experiment on TAB109, with TAB113 and with TAB165 was “inactive” in each case. In addition, the Potency with W2 is 6.75 µM (active). Moreover, the figures for the max response in the experiment with CRL-7250 [1], with HEK293 and in the experiment with KB-3-1 were 2.77%, -5.09% and 3.52%, respectively. For the same compound, the compound was called inactive with HaCat [2], in the experiment on NIH3T3 and in the experiment with HACAT [3].

As to `N[C@@H](Cc1ccc(N(CCCl)CCCl)cc1)C(=O)O`, the Potency entry in the experiment with PC26 and in the experiment with PC49 was “inactive” throughout. Besides, the values for the Potency with TAB165, in the experiment with W2 and with HEK293 were 11.2 µM (active), 6.75 µM (active) and 20.9 µM (active), respectively. For the same compound, the max response with CRL-7250 [1] is -7.43%; with HaCat [2], -1%; in the experiment on KB-3-1 it was -3.99% and -10.4%.

With `Cc1ncc(CNC(=O)N(CCCl)N=O)c(N)n1`, the Potency entry with N140, with P93_24, with P94_40, in the experiment on PAD, in the experiment with PC15 and with PC26 was “inactive” each time. For the same compound, the Potency result with PC49, in the experiment on SC27B, in the experiment with TAB109, in the experiment with TAB113, in the experiment with TAB165 and with W2 was “inactive” throughout. For the same compound, the max response is 0.0102% in the experiment on CRL-7250 [1], 2.72% in the experiment on HEK293, 2.09% with KB-3-1 and -2.43% with NIH3T3.

Consider `O=[N+]([O-])c1cc([As](=O)(O)O)ccc1O`, for which the Potency is 3.55 µM (active) in the experiment on N140; 3.55 µM (active) in the experiment with SC27B; 3.16 µM (active) with TAB109; 3.16 µM (active) in the experiment with TAB113; 3.55 µM (active) in the experiment with TAB165; 2.56 µM (active) with W2. The max response with CRL-7250 [1] was -0.161%; in the experiment on HaCat [2] it was -8.07%; in the experiment on KB-3-1, -14.1%. For the same compound, the call in the experiment with HEK293, in the experiment on NIH3T3 and in the experiment with HEK293T was inactive.

On to `NN=C(N)N`, for which the Potency result in the experiment with N140, with P93_24, in the experiment on P94_40, with PAD, in the experiment with PC15 and in the experiment with PC26 was “inactive” in each case. Besides, the Potency result in the experiment with PC49, in the experiment on SC27B, in the experiment on TAB109, with TAB113, with TAB165 and in the experiment on W2 was “inactive” throughout. The result in the experiment with CRL-7250 [1] and in the experiment on CRL-7250 [4] was inactive. The max response with HEK293 was -4.43%; in the experiment on HaCat [2], -1.38%; in the experiment with KB-3-1 it was 8.75%; with NIH3T3, -4.47%.

On to `CC(CCc1ccccc1)NC(C)C(O)c1ccc(O)cc1` (stereo not drawn), for which the Potency entry in the experiment on PAD, in the experiment with PC49, with SC27B and in the experiment on TAB113 was “inactive” in each case. Moreover, in the experiment on W2, the Potency is 4.26 µM (active). Also, the max response in the experiment on CRL-7250 [1] was -12.9%; in the experiment with HEK293 it was -17.5%; in the experiment with KB-3-1, -11.3%; with NIH3T3, -21.3%. The result in the experiment with HaCat [2] and in the experiment with HACAT [3] was inactive.

For the compound `N[C@@H]1C[C@H]1c1ccccc1`, the max response with CRL-7250 [1] is -2.94%; in the experiment with HEK293, -4.85%; in the experiment on KB-3-1, -0.335%; with NIH3T3 it was 3.17%. Besides, the call in the experiment on HaCat [2] and in the experiment on HACAT [3] was inactive.

Regarding `Cc1ccc(-c2nc3ccc(C)cn3c2CC(=O)N(C)C)cc1`, the Potency result with N140, in the experiment on P94_40, with PAD, with PC15, in the experiment with PC49 and in the experiment on SC27B was “inactive” each time. In addition, the Potency result in the experiment on TAB109, in the experiment on TAB113, in the experiment on TAB165 and in the experiment with W2 was “inactive” in each case. Further, the max response with CRL-7250 [1] is 3.97%; in the experiment with HEK293, -21.2%; in the experiment with HaCat [2], -0.388%; with KB-3-1 it was 2.97%; in the experiment on NIH3T3, -7.47%.

Take `CC[C@@H](CO)NC(=O)[C@@H]1C=C2c3cccc4[nH]cc(c34)C[C@H]2N(C)C1`: the Potency result with N140, with P93_24, in the experiment on P94_40, with PAD, with PC15 and in the experiment on PC26 was “inactive” in each case. For the same compound, the Potency result with PC49, in the experiment on SC27B, in the experiment on TAB109, in the experiment with TAB113, with TAB165 and in the experiment with W2 was “inactive” in each case. The max response is -1.45% in the experiment with CRL-7250 [1]; -3.34% in the experiment on HEK293; -5.68% with HaCat [2]; 37.2% with KB-3-1; -3.83% in the experiment on NIH3T3.

Consider `CC[C@@H](CO)NC(=O)[C@@H]1C=C2c3cccc4c3c(cn4C)C[C@H]2N(C)C1`, for which the max response was 4.07% in the experiment on CRL-7250 [1], -25.3% in the experiment with HEK293, -9.77% in the experiment with KB-3-1 and 2.49% in the experiment on NIH3T3. Also, the call in the experiment on HaCat [2] and in the experiment on HACAT [3] was inactive.

With `N[C@@H](Cc1ccc(Oc2cc(I)c(O)c(I)c2)c(I)c1)C(=O)O`, the max response in the experiment with CRL-7250 [1] was -1.97%; in the experiment on KB-3-1, 6.84%; with NIH3T3, -1.92%. For the same compound, the compound was called inactive with HEK293, in the experiment with HaCat [2], with HACAT [3] and with HEK293T.
